Experiment [1] is described as follows: qHTS Assay for Identification of Small Molecule Antagonists for NFkB Signaling Pathway. (AID 624479; calls by dose curve;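 also: pathway stimulated with TNF alpha; potency is read from the fitted curve at half-maximal effect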). Background: In qHTS, concentration-response curves come from the screen itself.
Experiment [2] is described as follows: qHTS assay for small molecule agonists of the antioxidant response element (ARE) signaling pathway (AID 651741; active = well fitted activation curve with a large enough effect in the signal ratio; the % refers to the signal ratio; also: potency is read from the fitted curve at half-maximal effect; as to activation: % of control where 0% means no effect). In short, it runs like this:
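Beta-lactamase reporter expression driven by the antioxidant response element in HepG2 cells was detected by fluorescence with LiveBLAzer B/G FRET substrate (2 h, room temperature) following 16 h compound treatment at 37 C.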

A short description of experiment [3]: qHTS assay for small molecule activators of the p53 signaling pathway (AID 651743; active = well fitted activation curve with a large enough effect in the signal ratio, not every such curve was filed as active; the % refers to the signal ratio; also: potency is read from the fitted curve at half-maximal effect; as to activation: % of control where 0% means no effect). The settings on record: HCT-116 p53RE-bla, beta-lactamase FRET ratio, 16 h; activation: stronger effect = higher value. In short, it runs like this:
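Here HCT-116 cells with an integrated p53-responsive beta-lactamase gene were incubated with compounds (16 hours, 37 C) after a 5-hour plating period; beta-lactamase activity was detected as fluorescence intensity via B/G FRET substrate.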

Experiment [4] is described as follows: qHTS assay for small molecule activators of the nuclear factor-kappa B (NF-kB) signaling pathway (AID 651749; active = well fitted activation curve with a large enough effect in the signal ratio; the % refers to the signal ratio; also: % of control where 0% means no effect). The settings on record: NF-kB-bla ME-180 cells, beta-lactamase FRET ratio, 16 h; stronger effect = higher value. The gist of the method: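 Beta-lactamase reporter expression, controlled by NF-kB response elements in ME-180 cells, was quantified fluorometrically via FRET disruption; cells at 2,000/well had been incubated with 23 nL test compound for 16 hr.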

Experiment [5] is described as follows: qHTS assay for small molecule disruptors of the mitochondrial membrane potential - 1 hr assay (AID 651754; calls by dose curve; also: nearly all actives have a fitted effect of over 35% in size; also: potency is read from the fitted curve at half-maximal effect). In short, it runs like this: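 In this qHTS format, a 1 hr compound treatment of HepG2 cells precedes Mito-MPS staining, and membrane potential is judged from aggregate (red) against monomer (green) fluorescence intensity.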
The nature of experiment [6]: qHTS assay for small molecule disruptors of the mitochondrial membrane potential - 5 hr assay (AID 651755; calls by dose curve; also: nearly all actives have a fitted effect of over 40% in size; also: potency is read from the fitted curve at half-maximal effect). In short, it runs like this: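 Seed HepG2 overnight, add compound, incubate 5 hr at 37C and 5% CO2, stain 30 min with Mito-MPS, then measure monomer (490/535 nm) and aggregate (540/590 nm) fluorescence.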
In experiment [7] the target is Tumor necrosis factor (Homo sapiens) (UniProt P01375). As to the kind of experiment: qHTS assay to identify small molecules that stimulate Tumor Necrosis Factor-alpha (TNF-alpha) secretion (AID 651757; active = well fitted curve in the direction sought with a large enough effect in the signal ratio; the % refers to the signal ratio; also: 0% is about no effect). In short, it runs like this:
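Using 3000 THP-1 cells per well, compounds and controls were applied for 17 hrs at 37 C. Detection followed with two labeled anti-TNF-alpha antibodies (cryptate donor, XL665 acceptor) for 3 hr at room temperature, measured by TR-FRET.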

The target of experiment [8] is Peroxisome proliferator-activated receptor alpha (Homo sapiens) (UniProt Q07869). As to the kind of experiment: qHTS assay for small molecule agonists of the peroxisome proliferator-activated receptor alpha (PPARalpha) signaling pathway (AID 651778). Also: % of control where 0% means no effect. To be noted: PathHunter PPARalpha complementation, chemiluminescence, 6 h; max response: stronger effect = higher value. The gist of the method:
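Cells plated at 2,000/well and held overnight at 37 C, 5% CO2, then compound added by pin tool for 6 hr; after PathHunter detection reagent and 60 min at room temperature, chemiluminescence from enzyme complementation was read.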

Experiment [9] deals with Nuclear receptor ROR-gamma (Homo sapiens) (UniProt P51449). As to the kind of experiment: qHTS assay for small molecule antagonists of the retinoid-related orphan receptor gamma (ROR-gamma) signaling pathway (AID 651802). Also: nearly all actives have a fitted effect of over 60% in size. Also: potency is read from the fitted curve at half-maximal effect. The gist of the method:
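Doxycycline-induced reporter activity in engineered CHO cells (TET-inducible ROR, RORE-LUC) was measured by luminescence after 16hr compound exposure at 37C.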

Experiment [10] is described as follows: qHTS assay to identify small molecules that stimulate interleukin-8 (IL-8) secretion (AID 651758; active = well fitted activation curve with a large enough effect in the signal ratio; the % refers to the signal ratio; also: 0% is about no effect). In short, it runs like this:
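Quantitative HTS in THP-1 monocytic cells at 2000 cells per well, with 16 hrs compound incubation at 37 C. IL-8 in the medium was then quantified by HTRF immunoassay, read after 1-3 hrs at room temperature.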

Experiment [11] addresses Tyrosine-protein kinase Yes (Homo sapiens) (UniProt P07947). The experiment can be described thus: qHTS for small molecule inhibitors of Yes1 kinase: Primary Screen (AID 686947). Also: potency is read from the fitted curve at half-maximal effect; nearly all actives have a fitted effect of over 60% in size. The gist of the method:
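In this qHTS format, inhibition is expressed relative to DMSO controls with enzyme (maximum) and without enzyme (minimum). The 60 min room-temperature reaction uses 0.1 mM ATP, with ADP detected by luminescence.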

Experiment [12] can be described thus: qHTS assay for environmental chemicals that activate the Aryl hydrocarbon Receptor (AhR) signaling pathway (AID 651777). Also: % of control where 0% means no effect; nearly all actives have a fitted effect of over 15% in size. To be noted: 1A2-DRE human hepatoma cells, luciferase, 24 h; activation: stronger effect = higher value. In short, it runs like this: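 Stable CYP1A2 promoter/DRE-luciferase human hepatoma line treated 24 hr; One-Glo luminescence, 30 min RT.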
Experiment [13] in a line: Cell Proliferation Assay against the HBL1 Cell Line (AID 651646).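 Also: cells exposed to compound for 48 h before reading; 100% = DMSO and 0% = 9.2 µM bortezomib.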 The settings on record: HBL1 DLBCL cells; at 46.1 µM (top of the series) unless noted. The gist of the method: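 After a 48 h incubation of 500 HBL1 cells/well in phenol red-free RPMI plus 5% FBS, relative luciferase units from CellTiter-Glo gave percent activity against DMSO and 9.2 uM bortezomib (final) controls.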

SMILES strings stand for the structures. Values joined by “and” are separate entries in the source; they are usually repeats but may differ in a detail not shown here. Equal values may be shown once. Inconclusive results are not listed. Active and inactive are the calls of the source. Unless noted, calls follow the shape of the dose curve; as a rule, active = well fitted curve in the direction sought with a large enough effect; inconclusive = small, poorly fitted or top-dose-only effect, or another doubt; inactive = no such curve, though single readings can be large; an effect the other way counts as inactive or inconclusive.

Tumor necrosis factor (Homo sapiens), sequence (P01375 whole entry, looked up): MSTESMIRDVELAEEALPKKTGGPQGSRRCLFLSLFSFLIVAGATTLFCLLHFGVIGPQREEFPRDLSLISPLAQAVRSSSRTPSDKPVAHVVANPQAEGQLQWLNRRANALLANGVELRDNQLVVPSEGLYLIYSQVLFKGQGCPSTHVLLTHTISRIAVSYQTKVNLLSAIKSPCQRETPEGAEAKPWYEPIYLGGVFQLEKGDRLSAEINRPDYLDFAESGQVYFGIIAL
Peroxisome proliferator-activated receptor alpha (Homo sapiens), sequence (Q07869 whole entry, looked up): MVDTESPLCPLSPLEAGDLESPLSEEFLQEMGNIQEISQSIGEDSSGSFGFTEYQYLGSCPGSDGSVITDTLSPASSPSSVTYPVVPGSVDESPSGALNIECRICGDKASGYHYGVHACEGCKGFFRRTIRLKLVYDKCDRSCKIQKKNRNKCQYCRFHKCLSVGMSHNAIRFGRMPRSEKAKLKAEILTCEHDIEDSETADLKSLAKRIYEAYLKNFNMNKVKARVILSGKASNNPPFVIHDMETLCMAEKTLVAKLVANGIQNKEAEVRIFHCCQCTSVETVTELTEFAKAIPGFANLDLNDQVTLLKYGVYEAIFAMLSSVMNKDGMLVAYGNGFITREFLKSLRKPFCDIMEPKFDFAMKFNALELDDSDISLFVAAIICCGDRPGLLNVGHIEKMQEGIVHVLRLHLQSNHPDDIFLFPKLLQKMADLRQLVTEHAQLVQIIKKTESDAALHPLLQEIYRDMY
Nuclear receptor ROR-gamma (Homo sapiens), sequence (P51449 whole entry, looked up): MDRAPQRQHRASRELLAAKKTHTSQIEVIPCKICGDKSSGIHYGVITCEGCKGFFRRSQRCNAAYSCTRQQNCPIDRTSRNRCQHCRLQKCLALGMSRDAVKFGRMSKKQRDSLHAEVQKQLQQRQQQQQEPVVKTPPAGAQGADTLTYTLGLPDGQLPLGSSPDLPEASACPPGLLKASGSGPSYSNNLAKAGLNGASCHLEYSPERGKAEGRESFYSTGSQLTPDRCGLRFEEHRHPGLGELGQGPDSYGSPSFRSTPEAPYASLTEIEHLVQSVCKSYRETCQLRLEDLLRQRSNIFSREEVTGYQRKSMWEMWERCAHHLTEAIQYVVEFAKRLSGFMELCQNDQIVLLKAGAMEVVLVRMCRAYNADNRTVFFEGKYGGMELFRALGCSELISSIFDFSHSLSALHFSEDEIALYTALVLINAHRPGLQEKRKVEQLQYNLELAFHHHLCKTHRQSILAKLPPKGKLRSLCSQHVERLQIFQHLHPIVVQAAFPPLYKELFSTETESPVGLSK
Tyrosine-protein kinase Yes (Homo sapiens), sequence (P07947 whole entry, looked up): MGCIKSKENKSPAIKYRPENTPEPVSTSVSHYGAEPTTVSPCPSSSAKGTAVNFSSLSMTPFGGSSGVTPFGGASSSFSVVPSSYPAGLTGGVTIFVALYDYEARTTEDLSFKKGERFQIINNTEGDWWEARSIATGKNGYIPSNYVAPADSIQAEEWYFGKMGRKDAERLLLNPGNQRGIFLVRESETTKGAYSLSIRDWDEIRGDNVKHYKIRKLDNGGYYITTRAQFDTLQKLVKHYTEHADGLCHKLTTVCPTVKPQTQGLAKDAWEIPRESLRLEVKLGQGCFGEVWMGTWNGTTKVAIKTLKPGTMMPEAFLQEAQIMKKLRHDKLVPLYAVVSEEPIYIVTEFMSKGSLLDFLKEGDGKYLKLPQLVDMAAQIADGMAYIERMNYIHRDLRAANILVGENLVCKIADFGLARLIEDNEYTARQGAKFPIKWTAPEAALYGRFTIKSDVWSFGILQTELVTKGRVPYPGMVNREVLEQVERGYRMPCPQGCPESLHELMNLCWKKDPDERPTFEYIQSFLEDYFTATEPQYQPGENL

With `O=C(Nc1cc(C(F)(F)F)cc(C(F)(F)F)c1)c1cc(Cl)ccc1O`, the Potency in experiment [1] was 14.9 µM (active).
`CN(C)NC(=O)CCC(=O)O`: the Potency result in experiment [2], in experiment [5], in [6] and in [9] was “inactive” in each case. The activation is 0.825% (inactive) and -3.72% (inactive) in [3]; 0.502% (inactive) and -0.298% (inactive) in experiment [4]. Also, the result in experiment [7] was inactive. In addition, the max response in [8] is 0.401% (inactive) and -4.12% (inactive).
For the compound `O=S(=O)(O)C(F)(F)C(F)(F)C(F)(F)C(F)(F)C(F)(F)C(F)(F)C(F)(F)C(F)(F)F`, the Potency entry in experiment [2] is “inactive”. In addition, the activation in experiment [3] was -2.58% (inactive) and 0.715% (inactive). The max response in experiment [8] was -0.394% (inactive) and 4.02% (inactive).
For `COC(C)(C)CCCC(C)C/C=C/C(C)=C/C(=O)OC(C)C` (stereo not drawn), in experiment [2], the Potency was 48.6 µM (active) and 66.8 µM (active). The activation in experiment [3] is -4.75% (inactive) and -1.61% (inactive); in experiment [4], -3.22% (inactive) and 0.402% (inactive). Moreover, the Potency result in experiment [5], in [6] and in [9] was “inactive” throughout. Further, the compound was called inactive in experiment [7]. In [8], the max response was 3.83% (inactive) and 3.99% (inactive).
`O=S(=O)(c1ccc(Cl)cc1)c1ccc(Cl)cc1`: the Potency in experiment [2] was 66.8 µM (active). Further, the activation in [3] is -0.565% (inactive) and -3.02% (inactive) and 0.243% (inactive). Also, the outcome in experiment [7] and in experiment [10] was inactive. Also, the max response in experiment [8] is 2.6% (inactive) and -3.68% (inactive) and -3.44% (inactive). In addition, the Potency result in experiment [9] is “inactive”.
Take `CCOc1ccc(Nc2nc(-c3c(C)nc4ccccn34)cs2)cc1`: the Potency in [1] was 0.335 µM (active).
As for `CC(C)(C)C(O)C(Oc1ccc(Cl)cc1)n1cncn1` (stereo not drawn), the Potency entry in experiment [2] was “inactive”. Moreover, the values for the activation in [3] and in [4] were -1.72% (inactive) and -0.211% (inactive), respectively. The max response in experiment [8] was -0.528% (inactive).
As to `C1CCC(NC2CCCCC2)CC1`, the Potency entry in [2] and in experiment [9] was “inactive” throughout. The activation in experiment [3] was -5.71% (inactive) and -0.896% (inactive) and -1.09% (inactive). Also, the outcome in [7] and in [10] was inactive. Moreover, the max response in [8] is 0.749% (inactive) and -0.258% (inactive) and -1.01% (inactive).
`C1=CCOCc2cc(ccc2OCCN2CCCC2)Nc2nccc(n2)-c2cccc(c2)OCC1`: the Potency was 0.943 µM (active) in experiment [1] and 0.0434 µM (active) in experiment [11].
As for `O=[N+]([O-])c1c2ccccc2cc2ccccc12`, the values for the Potency in [2], in experiment [5] and in experiment [6] were 53.1 µM (active), 11.9 µM (active) and 29.8 µM (active), respectively. For the same compound, the activation in experiment [3] was 4.5% (inactive). Further, the outcome in experiment [7] was inactive. Besides, the max response in [8] was 5.89% (inactive). Also, the Potency result in [9] was “inactive”.
Regarding `CO/C=C(/C(=O)OC)c1ccccc1Oc1cc(Oc2ccccc2C#N)ncn1`, the Potency in [2] is 13.7 µM (active). Moreover, the activation in experiment [3] is 25% (inactive); in experiment [12] it was 1.61% (inactive).
Regarding `Cc1nc2cnc3ccc(C#Cc4cccnc4)cc3c2n1-c1ccc(C(C)(C)C#N)cc1`, the Potency in [1] is 18.8 µM (active); in experiment [11] it was 2.18 µM (active).
As to `CCCCCC[C@H]1C(=O)O[C@H](C)[C@H](NC(=O)c2cccc(NC=O)c2O)C(=O)O[C@@H](C)[C@@H]1OC(=O)CC(C)C`, the Potency is 4.33 µM (active) in experiment [2] and 0.02 µM (active) in experiment [3]. In addition, in experiment [4], the activation is 2.55% (inactive).
As for `COc1ccc(C(c2ccc(OC)cc2)C(Cl)(Cl)Cl)cc1`, the Potency in [2] was 33.5 µM (active) and 61.1 µM (active); in experiment [5], 23.7 µM (active) and 37.6 µM (active); in [6], 37.6 µM (active); in experiment [9], 26.6 µM (active). The activation in experiment [3] is 2.38% (inactive) and 0.818% (inactive); in experiment [4], 1.06% (inactive) and 0.442% (inactive) and 3.56% (inactive). Besides, the result in experiment [7] and in experiment [10] was inactive. For the same compound, in experiment [8], the max response is 12.2% (inactive) and 6.03% (inactive) and 0.144% (inactive).
With `COc1cc2c(cc1O)CC[C@@H]1[C@@H]2CC[C@]2(C)[C@@H](O)CC[C@@H]12`, the viability, percent of control in experiment [13] amounted to 37.3%.
Regarding `ClC1=C(Cl)[C@]2(Cl)[C@@H]3[C@@H]4C[C@@H]([C@H]5O[C@@H]45)[C@@H]3[C@@]1(Cl)C2(Cl)Cl`, the Potency in experiment [2] is 54.5 µM (active). For the same compound, the activation in experiment [3] is -1.42% (inactive); in experiment [4], 5.88% (inactive). The max response in experiment [8] was 12.3% (inactive).
